High-throughput results (PubChem)
D1 ag: agonists of human D1 dopamine receptor; 360,000 compounds, 1% hits; HEK293 T-REx D1 cells, calcium flux, agonist mode; activation, % at 2 µM; P21728; AID 504660; in the data active means activation above about 30%; further: 0% is about no effect
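Inducible HEK293 T-REx D1 cells, force-coupled to calcium signalling, were plated at 4000 cells/well with tetracycline and held overnight at 30 C. After no-wash calcium dye loading, compound-evoked calcium rise over 180 s flagged agonists.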
D1 antagonist: antagonists of human D1 dopamine receptor. 360,000 compounds, 3.2% hits. activity change, negative = inhibition, % at 10 µM. HEK293 TREx D1 cells, calcium flux, dopamine EC80; active compounds read low. P21728; in the data active means activity change below about -30%; further: on the % scale 0 is the no-effect control and ±100 the full control effect
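Tetracycline-induced HEK293 Trex D1 cells, force-coupled to calcium, dye-loaded; compounds added and read 180 s, then EC80 dopamine added and calcium flux tracked kinetically another 180 s.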
D3 antag: antagonists of human D3 dopamine receptor. P35462. D3R cells, DiscoveRx beta-arrestin luminescence, antagonist mode; active compounds read low. max response, negative = inhibition, %. 360,000 compounds, 2.5% hits. AID 652054; in the data active means max response below about -50%; further: on the % scale 0 is the no-effect control and ±100 the full control effect
Target sequence (P35462 whole entry, looked up): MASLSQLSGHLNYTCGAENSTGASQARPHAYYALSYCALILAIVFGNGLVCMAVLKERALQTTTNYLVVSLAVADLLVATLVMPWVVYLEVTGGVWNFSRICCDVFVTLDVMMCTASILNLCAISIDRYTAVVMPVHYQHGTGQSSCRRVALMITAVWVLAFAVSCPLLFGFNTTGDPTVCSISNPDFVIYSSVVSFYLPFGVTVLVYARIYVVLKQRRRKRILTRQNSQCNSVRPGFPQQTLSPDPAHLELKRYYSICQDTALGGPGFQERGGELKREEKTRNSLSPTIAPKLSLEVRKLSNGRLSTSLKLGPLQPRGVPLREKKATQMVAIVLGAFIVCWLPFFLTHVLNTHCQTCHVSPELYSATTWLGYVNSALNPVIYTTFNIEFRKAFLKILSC
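Cells plated overnight at 1500 cells/well, then exposed to library compounds with dopamine controls for 90 minutes at 37 degrees C. DiscoveRx reagent added for 30–60 minutes at room temperature; luminescence read, quantitative HTS format.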
D1 PAM: enhances dopamine response at the human D1 receptor. P21728. HEK293 TREx D1 cells, calcium flux, dopamine EC20 potentiation. potentiation, % at 10 µM. 360,000 compounds, 0.036% hits. AID 504651; in the data active means potentiation above about 30%; further: 0% is about no effect
D3 ag: D3 dopamine receptor (human) agonism; max activation, %; 410,000 compounds, 0.58% hits; D3R DiscoveRx beta-arrestin cells, luminescence, 90 min; in the data active means max activation above about 30%; further: 0% is about no effect
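Agonist-mode cell screen: cells plated at 1500/well and incubated overnight at 37 °C, then exposed to library compounds for 90 min at 37 °C. Detection reagent was added for 30–60 min at room temperature, and luminescence was read.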
Starred values were filed as active, the others as inactive; ? = inconclusive; nt = no result given; ! = a repeat was not active. Sampled rows, rich in hits. Any-hit rate of the full collection: about 6%.

SMILES | D1 ag | D1 antagonist | D3 antag | D1 PAM | D3 ag
O=C(Cc1ccc2c(c1)OCCO2)N1CCN(S(=O)(=O)c2cccs2)CC1 | 15 | -35* | -9 | -12 | -5
O=C(NC1CCCC1)c1ccc2c(c1)N(Cc1ccc(C(F)(F)F)cc1)C(=O)c1ccccc1S2 | 3 | -1 | nt | 2 | -4
COc1cccc(CNC(=O)CSC2=Nc3ccccc3C3=NC(C(C)C)C(=O)N23)c1 (stereo not drawn) | 0 | -4 | nt | 1 | -11
Oc1[nH]c2ccccc2c1N=NC(=S)NCC1CCCO1 (stereo not drawn) | 1 | -45* | ? | -3 | -7
CC(C)(C)c1ccc(C(O)CCCN2CCC(C(O)(c3ccccc3)c3ccccc3)CC2)cc1 (stereo not drawn) | 43* | 23 | -60* | -4 | -63
CN(C(=O)c1ccccc1C(=O)OCC(=O)NCc1ccccc1)C1CCCCC1 | 1 | -35* | 0 | -3 | -2
CCOC(=O)c1ccc(OCC2c3cc(OC)c(OC)cc3CCN2C(=O)Cc2ccc(OC)c(OC)c2)cc1 (stereo not drawn) | 0 | -18 | nt | 0 | 1
CCOc1ccc(C(=O)Nc2ccc3nn(-c4ccc(OC)c(Cl)c4)nc3c2)cc1 | 4 | 6 | nt | -2 | 1
O=C(CCC(=O)N1CCN(c2ccc(F)cc2)CC1)c1ccccc1 | 0 | -1 | -10 | -2 | 0
CCOc1ccc(CNC(=O)CCCn2nc(C)c3sc4ccccc4c3c2=O)cc1 | 5 | -3 | nt | -1 | -9
CCOc1ccc(CCNC(=O)c2oc(=O)c3ccccc3c2-c2ccc(C)cc2)cc1OCC | 0 | 1 | nt | 6 | 13
C=CCNc1nc(NCC)nc(N2CCOCC2)n1 | 1 | -9 | 0 | -10 | 12
CCC(C)NC(=O)CSc1nc2cc(S(=O)(=O)N3CCOCC3)ccc2n1CC (stereo not drawn) | -1 | -32* | 29 | 1 | 2
CN(C)CCCNC(=O)C[C@H]1C[C@H](C(=O)N2CCOCC2)[C@@]2(C)c3[nH]c4cc(-c5ccco5)ccc4c3CCN2C1=O | nt | nt | -9 | nt | 9
O=c1[nH]c(Nc2ccccc2)cc2cc(Br)ccc12 | nt | nt | -22 | nt | -18
Cc1cccc(N2C(=O)CS/C2=N\NC(=O)c2ccc(Br)cc2)c1C | 0 | -1 | -79* | -3 | -3
Cc1ccc(F)cc1NC(=O)c1c(-c2ccccc2)noc1C | 2 | -5 | -50* | nt | 2
Cc1c(C(c2cccc([N+](=O)[O-])c2O)c2c(C)n(C)n(-c3ccccc3)c2=O)c(=O)n(-c2ccccc2)n1C | 1 | 2 | -23 | -6 | -8
CC(C)(Oc1ccc(Cl)cc1)C(=O)Nc1nnc2n1CCS2 | 0 | -2 | nt | -1 | -2
Cc1ccc(-c2cc(C(=O)Nc3ccc(SC(F)F)cc3)no2)cc1F | 1 | 8 | nt | 0 | 7
Cc1cccc2sc(N(CCN(C)C)C(=O)c3ccc4c(c3)OCCO4)nc12 | 7 | -4 | nt | -3 | -19
Fc1ccc(NC(=S)NC2CC3CCCC(C2)N3Cc2cccs2)cc1 (stereo not drawn) | 9 | 4 | -54* | -1 | -16
O=C1NC(c2ccccc2)=C(c2nc3ccccc3s2)C(c2ccc(F)cc2)N1 (stereo not drawn) | 0 | 0 | -56* | 3 | 14
COc1ccccc1OCCNC(=O)Cc1ccc(Cl)c(Cl)c1 | 4 | -34* | -9 | -3 | -9
CC1(C)S[C@@H]2[C@H](NC(=O)Cc3ccccc3)C(=O)N2[C@H]1C(=O)O (tested in a mixture with another compound) | nt | nt | nt | nt | -6
SMILES | D1 ag | D1 antagonist | D3 antag | D1 PAM | D3 ag
Cc1ccc(NC(=O)CSCC(=O)Nc2ccc(N3CCOCC3)cc2N2CCOCC2)cc1 | 4 | 2 | 20 | 2 | 1
O=Cc1c(NCc2ccc(F)cc2)c2ccccc2[nH]c1=O | 4 | -36* | -10 | -9 | -12
Cc1cc(OCC(=O)OCC(=O)N2CCc3ccccc3C2)ccc1Cl | 13 | -43* | -14 | -8 | -18
COc1cc(C(=O)NC(=S)Nc2ccc(Cl)c(C(=O)O)c2)cc(OC)c1OC | 1 | -1 | -89* | 2 | -12
CCC(C(=O)NCCc1ccc(Cl)cc1)n1ccc2cc(S(=O)(=O)N3CCCCC3)ccc21 (stereo not drawn) | 6 | -4 | nt | 2 | -7
CCCS(=O)(=O)c1ncc(Cl)c(C(=O)N2CCN(c3ccc(OC)cc3)CC2)n1 | 0 | -6 | nt | -3 | -22
O=C(CCc1ccccc1)Nc1cc2c(cc1C(=O)O)OCCCO2 | nt | nt | 8 | nt | -5
CCN(Cc1cccc(OC)c1)CC1CCCN(CCc2cccc(OC)c2)C1 (stereo not drawn) | 8 | -39* | -9 | -8 | -17
CCCCC#Cc1cncc(C(=O)NN)c1 | 3 | -54* | -11 | -3 | 4
